The text below walks through data of PubChem BioAssay.

Activity calls are given as the source filed them. Unless noted, the rule behind the calls is not given here.

A short description of experiment [1]: compounds binding Alexa647 anti-His antibody – biochemical, small-molecule microarray, 635 nm fluorescence, artefact control for SMM control protein annotation, primary screen (AID 1128).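 Note: score merges feature fluorescence with signal-to-noise for each printed compound spot.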 The note with it: higher = more signal.
The test system of experiment [2] is Human papillomavirus type 1a E7 protein (residues 1-88). The experiment in a line: HPV1a E7 small-molecule binders, primary screen, biochemical, small-molecule microarray, residues 1-88, 635 nm (AID 1129). As to conditions: small-molecule microarray binding, fluorescence 635 nm; higher = more signal.
Experiment [3] has as its target Focal adhesion kinase 1 (Homo sapiens) (UniProt Q05397). The experiment in a line: PTK2 protein binding on printed compound slides – biochemical, small-molecule microarray, 635/667 nm fluorescence, BSA, DTT, primary screen (AID 1130).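 Note: composite of spot emission at 667 nm and signal to noise over triplicate slides.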 As to conditions: 635 nm fluorescence, higher = more signal.
The subject of experiment [4] is Fibrinogen (Alexa647-labelled). Put plainly: Alexa647-fibrinogen binding to printed small molecules – biochemical, small-molecule microarray, 635/667 nm fluorescence, artefact control for SMM control-protein annotation, profiling panel (AID 1131).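 Note: z-score merges 667 nm fluorescence with per-spot signal-to-noise over triplicate slides.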 The note with it: fibrinogen-A647 binding fluorescence, higher = more signal.
The target in experiment [5] is Follistatin (Homo sapiens) (UniProt P19883). The experiment in a line: FST protein binding to printed compounds – biochemical, small-molecule microarray, 635/667 nm fluorescence, primary screen (AID 1132). The note with it: 635 nm fluorescence, higher = more signal.
Experiment [6] deals with Fibroblast growth factor 2 (Homo sapiens) (UniProt P09038). The experiment in a line: basic fibroblast growth factor binding to printed compounds – biochemical, small-molecule microarray, 635/667 nm fluorescence, primary screen (AID 1133). As to conditions: FGF2, fluorescence 635/667, higher = more signal.
The nature of experiment [7]: JC-1 mitochondrial potential readout, lung cancer cells – cell-based, A549, JC-1 fluorescence, basal, 24 h, 100 nL, profiling panel (AID 1138).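 Note: A549 lung adenocarcinoma cells under basal conditions with no added stimulus; test concentration not given here.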 As to conditions: higher = more signal.
Experiment [8] relates to Lefty1. Put plainly: Lefty1 protein binding to printed compounds – biochemical, small-molecule microarray, 635/667 nm fluorescence, primary screen (AID 1139). The note with it: fluorescence 635/667, higher = more signal.
The test system of experiment [9] is wheat germ agglutinin (Triticum aestivum), Alexa647-labelled. The experiment in a line: Alexa647-WGA lectin binding to printed small molecules – biochemical, small-molecule microarray, 635/667 nm fluorescence, artefact control for SMM control-protein annotation, profiling panel (AID 1140).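 Note: score merges 667 nm feature emission with signal to noise over triplicate slides.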 As to conditions: WGA-A647 binding, 635 nm fluorescence, higher = more signal.

Experiment [10] concerns the target Luciferin 4-monooxygenase (Photinus pyralis) (UniProt P08659). The experiment in a line: inhibition of purified Photinus pyralis luciferase – biochemical, luminescence, purified enzyme, 2006 set, primary screen (AID 1141).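 Note: cell-free assay with purified firefly luciferase at 100 ng per well in PBS; test concentration not given here.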 As to conditions: purified firefly luciferase, SteadyGlo luminescence, 30 min; higher = more signal, called active from +8 up or from −8 down.

Experiment [11] relates to Wnt5a (protein binding on small-molecule microarray). The experiment in a line: small molecules binding Wnt5a protein – biophysical, small-molecule microarray, 635/667 nm fluorescence, primary screen (AID 1142).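 Note: fluorescence read at 667 nm with signal to noise per printed feature.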 As to conditions: 635 nm fluorescence, higher = more signal.
A short description of experiment [12]: ATP-based viability of Huh7 replicon cells – cell-based, CellTiter-Glo luminescence, basal, 48 h, cytotoxicity control for HCV replication inhibitor project, primary screen (AID 1143).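 Note: Huh7 hepatoma cells carrying a hepatitis C replication reporter with no stimulus; test concentration not given here.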 As to conditions: higher = more signal, called active from +8 up or from −8 down. In general terms: Replicon systems follow genome replication, usually without infectious particles.

A short description of experiment [13]: Pseudomonas biofilm growth suppression – PAO1 strain, BacTiter-Glo luminescence, LB-PBS, primary screen (AID 1144). As to conditions: P. aeruginosa PAO1 biofilm, 12 h, higher = more signal.
Experiment [14] can be described thus: basal CRE-LacZ reporter activity in PC12 – cell-based, unstimulated, primary screen (AID 1145). As to conditions: no forskolin, luminescence, 4.5 h, higher = more signal, called active from +8 up or from −8 down.
Experiment [15] in a line: forskolin-driven CRE-LacZ activity in PC12 – cell-based, CRE-LacZ reporter, forskolin-stimulated, primary screen (AID 1146).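 Note: PC12 cells with 6xCRE LacZ reporter stimulated by forskolin 10 µM; beta-galactosidase reporter signal reflecting CREB driven transcription.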 The note with it: luminescence, 4.5 h, higher = more signal, called active from +8 up or from −8 down.
Experiment [16] has as its target Streptavidin (Streptomyces avidinii) (UniProt P22629). The experiment in a line: compounds binding control protein streptavidin – biophysical, small-molecule microarray, 635/667 nm fluorescence, artefact control for SMM compound annotation, primary screen (AID 1147).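 Note: signal reflects streptavidin binding to arrayed compounds as a control protein.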 As to conditions: higher = more signal.
The nature of experiment [17]: probe aInhba binding on compound microarray – biochemical, small-molecule microarray, 635/667 nm fluorescence, primary screen (AID 1148).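 Note: score merges 667nm spot fluorescence with signal-to-noise for antibody binding to printed compounds.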 As to conditions: higher = more signal.
Experiment [18] has as its target Torsin-1A (Homo sapiens) (UniProt O14656). Put plainly: TOR1A wild-type binding on microarray – cell lysate, small-molecule microarray, lysate, 635/667 nm, primary screen (AID 1149). As to conditions: COS7 hTOR1A-WT lysate, 635 nm fluorescence, higher = more signal.
Experiment [19] has the same target. The experiment in a line: torsin A mutant lysate binding on microarrays – cell lysate, small-molecule microarray, COS7 lysate, 635/667 nm fluorescence, primary screen (AID 1150).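 Note: score pools 667 nm emission and signal to noise measuring lysate protein binding.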 As to conditions: COS7 hTOR1A mutant lysate, 635 nm fluorescence, higher = more signal.
Experiment [20] has as its system Sonic hedgehog protein (Shh). Put plainly: Sonic hedgehog microarray binding compounds – biochemical, small-molecule microarray, 635/667 nm fluorescence, primary screen (AID 1151).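 Note: Shh protein binding to compounds spotted on small-molecule microarray slides; score combines spot fluorescence intensity with signal-to-noise across triplicate slides.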 As to conditions: 635 nm fluorescence, higher = more signal.

Sequence of Torsin-1A (Homo sapiens) (O14656 whole entry, looked up): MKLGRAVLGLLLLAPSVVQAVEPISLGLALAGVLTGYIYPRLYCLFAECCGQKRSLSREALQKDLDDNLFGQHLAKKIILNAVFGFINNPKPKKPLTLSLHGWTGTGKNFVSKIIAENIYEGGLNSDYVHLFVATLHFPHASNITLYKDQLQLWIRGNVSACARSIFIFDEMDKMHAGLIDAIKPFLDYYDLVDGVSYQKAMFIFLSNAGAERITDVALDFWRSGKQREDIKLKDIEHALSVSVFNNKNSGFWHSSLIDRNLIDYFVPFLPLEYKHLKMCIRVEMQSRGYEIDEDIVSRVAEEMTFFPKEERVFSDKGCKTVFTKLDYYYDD
Sequence of Luciferin 4-monooxygenase (Photinus pyralis) (P08659 whole entry, looked up): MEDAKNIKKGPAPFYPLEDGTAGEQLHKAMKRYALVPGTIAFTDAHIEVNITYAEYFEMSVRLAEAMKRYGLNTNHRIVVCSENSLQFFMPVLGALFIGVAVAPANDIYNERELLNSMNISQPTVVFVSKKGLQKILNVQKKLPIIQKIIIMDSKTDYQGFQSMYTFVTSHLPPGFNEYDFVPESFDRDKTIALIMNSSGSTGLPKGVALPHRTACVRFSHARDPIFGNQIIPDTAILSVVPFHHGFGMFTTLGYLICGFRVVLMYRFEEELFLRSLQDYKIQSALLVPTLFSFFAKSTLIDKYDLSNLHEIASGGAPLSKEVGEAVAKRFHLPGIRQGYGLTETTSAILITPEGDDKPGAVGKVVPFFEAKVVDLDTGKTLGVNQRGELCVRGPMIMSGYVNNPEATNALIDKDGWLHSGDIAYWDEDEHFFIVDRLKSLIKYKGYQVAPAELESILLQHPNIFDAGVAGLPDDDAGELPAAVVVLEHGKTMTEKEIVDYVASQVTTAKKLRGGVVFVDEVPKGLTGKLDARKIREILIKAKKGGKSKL
Sequence of Follistatin (Homo sapiens) (P19883 whole entry, looked up): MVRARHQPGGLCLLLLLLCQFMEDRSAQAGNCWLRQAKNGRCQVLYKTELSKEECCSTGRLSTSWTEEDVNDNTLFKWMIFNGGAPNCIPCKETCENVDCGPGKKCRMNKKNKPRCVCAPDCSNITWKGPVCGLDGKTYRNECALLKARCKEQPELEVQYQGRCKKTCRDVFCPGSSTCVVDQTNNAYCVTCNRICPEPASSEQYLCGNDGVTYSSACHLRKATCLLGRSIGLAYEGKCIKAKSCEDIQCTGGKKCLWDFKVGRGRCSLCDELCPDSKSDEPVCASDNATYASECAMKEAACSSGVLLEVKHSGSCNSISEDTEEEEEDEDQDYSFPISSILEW
Sequence of Focal adhesion kinase 1 (Homo sapiens) (Q05397 whole entry, looked up): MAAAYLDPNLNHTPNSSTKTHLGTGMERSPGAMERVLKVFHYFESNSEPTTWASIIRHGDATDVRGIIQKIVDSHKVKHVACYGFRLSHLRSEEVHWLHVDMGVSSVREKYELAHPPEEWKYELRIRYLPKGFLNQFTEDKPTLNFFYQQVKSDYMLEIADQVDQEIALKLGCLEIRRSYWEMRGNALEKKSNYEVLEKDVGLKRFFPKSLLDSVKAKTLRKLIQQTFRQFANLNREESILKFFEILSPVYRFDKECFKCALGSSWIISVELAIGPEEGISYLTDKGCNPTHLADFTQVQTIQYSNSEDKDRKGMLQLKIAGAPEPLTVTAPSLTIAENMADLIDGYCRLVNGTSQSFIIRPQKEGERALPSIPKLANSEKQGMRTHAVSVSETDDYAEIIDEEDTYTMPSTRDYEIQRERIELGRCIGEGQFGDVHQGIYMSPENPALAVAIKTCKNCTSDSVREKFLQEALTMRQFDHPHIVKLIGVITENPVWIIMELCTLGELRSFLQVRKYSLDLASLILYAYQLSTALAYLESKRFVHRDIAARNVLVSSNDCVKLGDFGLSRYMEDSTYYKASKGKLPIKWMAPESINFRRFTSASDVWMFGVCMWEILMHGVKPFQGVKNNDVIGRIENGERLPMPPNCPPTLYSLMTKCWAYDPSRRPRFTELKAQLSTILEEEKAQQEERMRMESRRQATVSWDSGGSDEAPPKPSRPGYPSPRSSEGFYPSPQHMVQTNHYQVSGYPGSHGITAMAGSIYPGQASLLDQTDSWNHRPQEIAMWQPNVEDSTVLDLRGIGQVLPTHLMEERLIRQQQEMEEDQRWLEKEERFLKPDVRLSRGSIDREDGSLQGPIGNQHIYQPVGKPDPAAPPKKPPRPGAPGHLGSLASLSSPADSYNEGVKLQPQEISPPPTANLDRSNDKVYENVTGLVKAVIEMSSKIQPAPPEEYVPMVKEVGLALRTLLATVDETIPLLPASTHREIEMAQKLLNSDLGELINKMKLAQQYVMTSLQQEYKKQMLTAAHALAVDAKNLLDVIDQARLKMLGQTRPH
Sequence of Streptavidin (Streptomyces avidinii) (P22629 whole entry, looked up): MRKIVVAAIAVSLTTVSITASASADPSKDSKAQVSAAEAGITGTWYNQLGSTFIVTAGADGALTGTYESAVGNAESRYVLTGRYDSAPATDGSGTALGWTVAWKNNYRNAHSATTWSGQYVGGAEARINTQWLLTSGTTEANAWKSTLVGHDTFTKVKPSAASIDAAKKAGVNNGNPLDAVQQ
Sequence of Fibroblast growth factor 2 (Homo sapiens) (P09038 whole entry, looked up): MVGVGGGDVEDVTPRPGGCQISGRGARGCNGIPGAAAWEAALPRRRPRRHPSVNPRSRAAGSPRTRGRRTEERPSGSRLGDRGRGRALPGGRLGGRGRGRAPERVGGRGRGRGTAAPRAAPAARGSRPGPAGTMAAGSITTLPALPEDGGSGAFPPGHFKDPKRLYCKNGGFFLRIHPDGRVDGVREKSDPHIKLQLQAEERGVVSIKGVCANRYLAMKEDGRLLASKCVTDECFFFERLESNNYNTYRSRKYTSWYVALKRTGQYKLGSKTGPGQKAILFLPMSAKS

Take `COc1ccc(C#Cc2ccc3c(c2)[C@]2(C(=O)N3)[C@H](c3ccc(OCCO)cc3)N3[C@H](c4ccccc4)[C@H](c4ccccc4)OC(=O)[C@H]3[C@@H]2C(=O)O)cc1`: the composite z-score in experiment [1] worked out at 0.406; in experiment [2], 1.22; in experiment [3], 0.583; in [4] it was 0.771; in experiment [5], 1.15; in experiment [6] it was 0.485. In addition, the composite z-score was 1.63 in [8]; 0.416 in experiment [9]; 0.57 in experiment [11]; -0.105 in experiment [16]; 0.927 in experiment [17]; 0.546 in experiment [18]. The figures for the composite z-score in [19] and in [20] were 1.2 and 1.89, respectively. The z-score is -2.54 in experiment [7]; -4.63 (inactive) in experiment [10]; -5.01 (inactive) in [12]; -2.48 (inactive) in experiment [13]; -0.0515 (inactive) in experiment [14]; 3.52 (inactive) in [15].
With `CC(C)N1CC=CC23O[C@@H]4C=CCCOC(=O)C4[C@H]2C(=O)N(CCCCCO)[C@@H]3C1=O` (stereo not given in full), the composite z-score is 3 in [1]; -0.349 in [2]; -0.133 in [3]; 0.834 in experiment [4]; -1.21 in [5]; -0.886 in experiment [6]. Moreover, the composite z-score is -0.376 in experiment [8]; 0.717 in experiment [9]; -0.135 in [11]; 1.88 in [16]; -0.224 in experiment [17]; -1.35 in experiment [18]. The composite z-score was -1.12 in experiment [19] and 0.0551 in experiment [20]. For the same compound, the z-score in [7] is 1.34; in experiment [10] it was 0.0137 (inactive); in [12], 0.317 (inactive); in [13], -1.18 (inactive); in [14] it was 0.199 (inactive); in [15], -0.695 (inactive).
In the case of `COc1cccc(C[C@H]2C[C@@H](CO[Si](C(C)C)(C(C)C)C(C)C)N3C(=O)[C@@]4(C(C)=O)O[C@@]23[C@@H]2C(=O)N(C)C(=O)[C@@H]24)c1`, the composite z-score in [1] was -0.265; in experiment [2] it was 0.681; in experiment [3] it was 0.0669; in experiment [4] it was 0.529; in [5], 0.897; in experiment [6] it was 1.25. Moreover, the composite z-score in experiment [8] worked out at 1.4; in experiment [9], 0.326; in [11], 0.0121; in [16], 0.0285; in [17], 0.2; in experiment [18] it was 0.241. Further, the composite z-score in [19] turned out to be 0.0185; in experiment [20], 1.3. For the same compound, the z-score is 0.189 in experiment [7]; 0.768 (inactive) in [10]; -2.38 (inactive) in experiment [12]; 0.333 (inactive) in experiment [13]; 0.222 (inactive) in [14]; -0.065 (inactive) in experiment [15].
As for `Cc1ccc(F)cc1S(=O)(=O)N[C@@H]1CCN(Cc2ccc3[nH]ccc3c2)C1`, the composite z-score in experiment [1] is 0.426; in experiment [2] it was 0.479; in experiment [3] it was -0.105; in experiment [4], -0.0254; in experiment [5] it was 1.06; in experiment [6] it was 0.561. Moreover, the composite z-score was 0.543 in [8]; 0.0689 in [9]; -0.159 in experiment [11]; 0.874 in experiment [16]; -0.0403 in experiment [17]; 0.247 in [18]. The composite z-score in experiment [19] came out at 0.608; in [20] it was 0.711. Also, the z-score in [7] is 0.316; in [10], 0.175 (inactive); in experiment [12], -2.99 (inactive); in experiment [13], 1.17 (inactive); in experiment [14], -0.147 (inactive); in [15], 0.49 (inactive).
Regarding `COc1ccc([Si](C)(C)[C@H]2[C@H](CCO)O[C@@]3(C(=O)N(Cc4ccccc4)c4ccc(N(C=O)c5ccccc5)cc43)[C@@H]2C)cc1`, the composite z-score in [1] was 0.359; in experiment [2], 0.644; in experiment [3], 0.274; in experiment [4], 0.605; in experiment [5], 0.919; in experiment [6] it was 0.25. For the same compound, the composite z-score in experiment [8] is 1.01; in [9], 0.153; in experiment [11] it was 0.078; in [16], 0.593; in [17], 0.122; in experiment [18], -0.0549. In addition, the values for the composite z-score in experiment [19] and in experiment [20] were 0.865 and 1.52, respectively. The z-score in experiment [7] was 0.821; in [10], 0.457 (inactive); in experiment [12], -6.74 (inactive); in experiment [13], -0.862 (inactive); in [14], 2.08 (inactive); in experiment [15], -0.993 (inactive).
